According to PubChem BioAssay (NCI):
Several values for one entry are separate records, joined by “and”; a condition that tells them apart may be missing. Equal entries are not always repeated. Compounds without any hit were thinned out: in the full panel of roughly 79,000, 15% have a hit. Unmarked numbers belong to inactive results. Activity calls are given as the source filed them. Rule as the data show it: active = growth inhibition above about 70%; inactive = the rest.

Assays:
[1] = NCI Yeast Anticancer Drug Screen. Data for the rad50 strain (AID 155);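 also: 0% = growth of vehicle-only cultures of the same strain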; settings: S. cerevisiae rad50 strain growth inhibition, hits give high values; at 50.0 µM unless noted
Method in brief: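 Relative growth inhibition (compound vs vehicle) was measured in yeast with a defined repair-gene alteration.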

[2] = NCI Yeast Anticancer Drug Screen. Data for the mec2-1 strain (AID 157); settings: S. cerevisiae mec2-1 strain, hits give high values; at 50.0 µM unless noted
Method in brief: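 Strain: mec2-1 (DNA repair/cell cycle alteration). Compound exposure, then growth measured; inhibition expressed relative to vehicle.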

[3] = NCI Yeast Anticancer Drug Screen. Data for the sgs1 mgt1 strain (AID 161);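 also: 0% = growth of cultures given vehicle only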; settings: S. cerevisiae sgs1 mgt1 strain, hits give high values; at 50.0 µM unless noted
Method in brief: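 Read-out: growth inhibition vs vehicle controls. Cells: mutant yeast strain deficient in DNA damage repair.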

[4] = NCI Yeast Anticancer Drug Screen. Data for the cln2 rad14 strain (AID 165);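 also: 0% = growth equal to vehicle treated cultures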; settings: S. cerevisiae cln2 rad14 strain, hits give high values; at 50.0 µM unless noted
Method in brief: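 Compounds are applied to the cln2 rad14 yeast strain, and growth is then compared with that of vehicle-treated cultures to give inhibition.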

[5] = NCI Yeast Anticancer Drug Screen. Data for the bub3 strain (AID 167); settings: S. cerevisiae bub3 mutant strain, hits give high values; at 50.0 µM unless noted
Method in brief: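 Screening used yeast with an engineered genetic alteration affecting cell cycle control. Compound-exposed cultures were compared with vehicle cultures, and reduced growth was taken as inhibition.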

[6] = NCI Yeast Anticancer Drug Screen. Data for the mlh1 rad18 strain (AID 175); settings: S. cerevisiae mlh1 rad18 strain growth inhibition, hits give high values; at 50.0 µM unless noted
Method in brief: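 Read-out is yeast growth inhibition, calculated against vehicle-only controls. The compound was applied to a strain engineered with DNA damage repair alterations.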

| SMILES | growth inhibition [1] | growth inhibition [2] | growth inhibition [3] | growth inhibition [4] | growth inhibition [5] | growth inhibition [6] |
| --- | --- | --- | --- | --- | --- | --- |
| Cc1cccc(C(=N)c2ccccc2Cc2cccc3ccccc23)c1C | 51% | 6.5% | 66% | 17.6% | 68.5% | 37.8% |
| CCOC(=C\C(=O)NC)/C=C/c1ccc([N+](=O)[O-])cc1 | -5.75% | 0.65% | -6.1% | -18.4% | 5.85% | -3.45% |
| Cc1ccc(S(=O)(=O)OCC2C3C=CC(C4C=CC43)C2COS(=O)(=O)c2ccc(C)cc2)cc1 (centres undefined) | -4.25% | -0.65% | -10% | -25.3% | 11.8% | -0.4% |
| CSc1nc(N)c(I)c(Cl)n1 | 7.8% | 3.65% | 6.9% | 2.4% | -14.6% | -2.6% |
| CC(CC(=O)O)(CC(=O)O)C(=O)O | 16.1% | -17.9% | -28.9% | 12.6% | -29.4% | -22.9% |
| O=C(O)/C=C\C(=O)NNC(=O)/C=C\C(=O)O | 5.55% | -2.8% | -5.05% | -18.9% | 5.45% | -24.4% |
| O=c1[nH]c(=O)n(C2OC(CO)C(O)C2O)c2ccccc12 (centres undefined) | 8.3% | -6.4% | -8% | -2% | -5.45% | 3.8% |
| NCc1cc(Br)ccc1O | 24.4% | 3.3% | 23.5% | -66.2% | -11% | 20.6% |
| CCN(CC)CCOC(=O)Cc1cccc2c(=O)cc(-c3ccccc3)oc12 | -1.65% | -11.7% | -3.65% | -3.9% | 14.8% | -53% |
| N#Cc1ccc(Nc2cnc3cc(N)ccc3n2)cc1 | 38.6% | -10.2% | 13.6% | 18% | 12.8% | 34.6% |
| Nc1nc(=S)[nH]c(=S)[nH]1 | 22.9% | 19.4% | 10.9% | 2.7% | 17.2% | -4.45% |
| CCCCC(NC(=O)c1ccc2ccccc2n1)C(=O)O (centres undefined) | -0.35% | 9% | 1.5% | 7.35% | -8.7% | 20.2% |
| Cc1ccc(C2=Nc3ccccc3NC(=O)C2)cc1 | -2.6% | -20.1% | -12.6% | 22.2% | -7.35% | -17.9% |
| Cc1ccc(NC(=O)Oc2ccc(C(C)(C)C)cc2)cc1NC(=O)Oc1ccc(C(C)(C)C)cc1 | -14.4% | -29.4% | -6.35% | -4.75% | 10.7% | -18.6% |
| CC(=O)[CH-]C(=O)c1ccccc1.CC(=O)[CH-]C(=O)c1ccccc1.CC1(C)OCC(C2OC3OC(C)(C)OC3C2[O-])O1.CC[O-].[Ti+4] (centres undefined) | 41.4% | 24.1% | 35.5% | 23% | 31.2% | 33.4% |
| C[n+]1cn(-c2nc3ccccc3nc2[N-]S(=O)(=O)c2ccccc2)c2ccccc21 | -0.2% | -5.7% | -13.2% | -18.4% | -20.1% | -38.5% |
| CC(=O)NC1C(OCc2ccccc2)OC(CO)C(O)C1OC(C)C(=O)N[C@@H](C)C(=O)N[C@H](CCC(=O)OCCNc1c2ccccc2nc2cccc([N+](=O)[O-])c12)C(N)=O (some centres undefined) | 87.2% (active) | 90.8% (active) | 90.4% (active) | 90.5% (active) | 88.7% (active) | 86.8% (active) |
| Cc1ccc(S(=O)(=O)N2CCC(CCl)N(S(=O)(=O)c3ccc(C)cc3)CC2CCl)cc1 (centres undefined) | 18.1% | 3.6% | 0.95% | -9.05% | 3.45% | 7.8% |
| CCCCCCCCCCSCC(=O)O | -12.8% | -24.6% | -15.5% | -3.3% | -30.6% | -29.5% |
| C1CN(C23OC4(N5CCOCC5)C5C6CC(C7C6C4C72)C53)CCO1 (centres undefined) | -18.9% | -3% | -3.9% | -43.1% | -0.05% | -11.2% |

| SMILES | growth inhibition [1] | growth inhibition [2] | growth inhibition [3] | growth inhibition [4] | growth inhibition [5] | growth inhibition [6] |
| --- | --- | --- | --- | --- | --- | --- |
| CCCCCc1cc[n+](CC(=O)c2ccc(F)cc2)cc1 | -6.55% | 13.6% | 23.1% | -35.6% | 45.6% | 13.5% |
| COC(=O)c1ccccc1-c1ccccc1C(=O)O | 1.2% | -3.35% | -5.45% | -13.8% | 8.3% | -1.7% |
| O=C(Cc1nc2ccccc2o1)C(=O)Nc1ccccc1C(F)(F)F | -16.5% | -4.9% | -2.8% | 7.2% | 2.75% | 17.6% |
| Cc1ccc(CC2CC(=O)NC2=O)cc1 (centres undefined) | 13.6% | -2.95% | 22.1% | 2.15% | 10.5% | -3.8% |
| O=C1c2c(ccc3c2CCCC3)CC1Cc1ccc2c(c1)CCCC2 (centres undefined) | -22% | -15.2% | -18.8% | -25.1% | -17.4% | -37.7% |
| C/C(=N\NC(=O)Nc1ccc(N=Nc2ccccc2)cc1)c1ccncc1 | 17.4% | 10.5% | 19.1% | 1.5% | 14.3% | 10.7% |
| O=C(/C(Cl)=N/O)c1ccc(O)c(O)c1 | 30.3% | 14.8% | 18.2% | 24.6% | 47.2% | 19.9% |
| Nc1nnc2nc(C(C(=O)c3ccc(F)cc3)c3nc4nnc(N)n4[nH]c3=O)c(=O)[nH]n12 | 15.1% | 4.15% | -10.2% | 8.45% | 0.2% | 18.8% |
| COC(=O)c1ccccc1NC(=O)Cc1ccccc1 | -0.5% | -27.1% | 15.9% | -5.65% | 37.2% | -15.7% |
| S=c1nc[nH]c2c1ncn2Cc1ccco1 | 5.85% | -12.9% | -11.3% | 0.55% | -46.2% | 5% |
| CC1=C2CN(C(=O)OCC(C)C)CCC2C2=C(C(=O)c3ccccc3C2=O)C1C (centres undefined) | 1.4% | -3.75% | 39.6% | 14.6% | -12.2% | 44.5% |
| CCCCCC(=O)OC(c1ccc(Cl)cc1)c1ccc(Cl)cc1 | -5.2% | -26.2% | 5.5% | 12.6% | 26.8% | 5.3% |
| CN(C)c1ccc(-c2c3ccccc3nc3ccccc23)cc1 | -19.4% and -12.1% | 9.35% and -6.05% | 14.2% and -14.2% | 0.05% and -26.1% | 9.95% and -16.1% | -4.7% and 5.8% |
| CCOc1ccccc1N=Nc1c(-c2ccccc2)nn(C(=O)CC(=O)Nc2cccc(Cl)c2)c1-c1ccccc1 | 12.6% | -13.9% | 40.9% | 9.2% | 26.2% | 22.2% |
| CCOC(=O)c1[nH]c(=S)n(C)c1C(=O)OCC | -12.9% | 6.75% | 29.1% | -33% | 8.1% | 0.55% |
| COc1nc(NC2OC(CO)C(O)C(O)C2O)c(C(=O)CCl)c(=O)n1C (centres undefined) | 3.9% | 4.2% | -15.8% | -7.45% | -3.4% | 4.05% |
| CC(C)(C)COB(OCC(C)(C)C)OCC(C)(C)C | -2.8% | -13.2% | 3.55% | -29.1% | -9.55% | -15.2% |
| CNC(=O)C(C(=O)NC)c1ccccc1 | 8.05% | -4.65% | -1.15% | -18.5% | -2.9% | 10.8% |
| CCOC(=O)c1cc(/C=C/C(C)=C/C(=O)OC)n(C)c1C | 74.5% (active) | 56% | 79.5% (active) | 34.5% | 80.2% (active) | 58.5% |
